Our source for the Potency values is PubChem BioAssay (Tox21).

Values joined by “and” are separate entries in the source; they are usually repeats but may differ in a detail not shown here. Equal values may be shown once. Inconclusive results are not listed. Where a call stands in place of a potency, no number is given. Some structures have more than one record in an assay (separate samples or runs), and their calls can disagree. Active and inactive are the calls of the source. Calls come from the whole dose curve; as a rule, active = well fitted inhibition curve with a large enough effect in the repeat runs; inconclusive = weak or mixed curves; inactive = no such curve, though single readings can be large or run the other way.
Potency is the fitted concentration of half-maximal effect.

The target in the test is Cytochrome P450 3A4 (Homo sapiens) (UniProt P08684). Briefly: Cytochrome P450 Family 3 Subfamily A Member 4 (CYP3A4) small molecule antagonists: luciferase reporter qHTS assay (AID 1671201). Note: nearly all actives have a fitted effect of over 50% in size. The note with it: P450-Glo CYP3A4 enzyme, luciferin luminescence, 1 h; series mostly up to 115 µM. The text has this: National Center for Advancing Translational Sciences [NCATS]
Cytochrome P450 3A4 (Homo sapiens), sequence (P08684 whole entry, looked up): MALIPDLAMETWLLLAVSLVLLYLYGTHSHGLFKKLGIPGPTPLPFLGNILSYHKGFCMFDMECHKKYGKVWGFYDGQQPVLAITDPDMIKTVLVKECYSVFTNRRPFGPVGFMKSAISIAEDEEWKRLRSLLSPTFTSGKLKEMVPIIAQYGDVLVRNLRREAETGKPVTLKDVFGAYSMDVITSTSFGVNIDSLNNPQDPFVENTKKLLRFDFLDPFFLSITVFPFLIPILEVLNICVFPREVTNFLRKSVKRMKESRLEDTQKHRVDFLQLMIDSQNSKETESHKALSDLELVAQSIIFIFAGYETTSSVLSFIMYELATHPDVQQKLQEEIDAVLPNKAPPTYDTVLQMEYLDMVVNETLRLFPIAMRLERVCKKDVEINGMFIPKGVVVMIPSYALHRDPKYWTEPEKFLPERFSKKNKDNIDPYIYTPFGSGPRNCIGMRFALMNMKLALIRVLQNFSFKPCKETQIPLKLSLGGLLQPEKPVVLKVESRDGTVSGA
U.S. Environmental Protection Agency [EPA]
National Institutes of Environmental Health Sciences [NIEHS]
National Toxicology Program [NTP]
U.S. Food and Drug Administration [FDA]
Cytochrome P450 (CYP) enzymes are membrane-bound hemeproteins that play a key role in metabolism of drugs and xenobiotics. Evaluation of the effect of chemicals on CYP isozymes is useful to minimize the adverse drug reactions and toxicities in drug development process. Tox21 chemicals were tested for their effect on CYP enzyme activities by using P450-Glo (TM) screening systems (Promega Corporation, Madison, WI). These systems provide a luminescent method containing proluciferin substrates and are converted to luciferin products by CYP isozymes. The luciferin products formed are detected with a luciferin detection reagent, and the amount of light produced is proportional to CYP activity. P450-Glo (TM) CYP3A4 screening system (Catalog. No. V9910) was used to detect the compounds that interfere in CYP3A4 activity. The positive control compound used for CYP3A4 assay is ketoconazole (Sigma-Aldrich, St. Louis, MO).
Tox21 Assay Protocol Summary:
Two ul of enzyme-substrate mix was dispensed into medium binding white/solid 1536-well plates (Greiner Bio-One North America Inc., Monroe, NC) using a BioRaptr Flying Reagent Dispenser (FRD, Beckman Coulter, Brea, CA). Compounds dissolved in DMSO and positive control (ketoconazole) were transferred to the assay plates at 23 nl using a Pintool station (Wako, San Diego, CA). The assay plates were incubated at room temperature for 10 min. Then 2 ul of NADPH regeneration solution was added to each well of the assay plates using an FRD and incubated at room temperature for 1 h. The reaction was stopped by adding 4 ul of detection reagent using an FRD and after 20 min incubation at room temperature the luminescence signal was measured using a ViewLux plate reader (Perkin Elmer, Shelton, CT). Data were expressed as relative luminescence units.
Turning to `c1nc[nH]n1`, the Potency entry is “inactive”.

Take `O=C(O)C(F)(F)C(F)(F)C(F)(F)C(F)(F)C(F)(F)C(F)(F)C(F)(F)F`: the Potency result was “inactive”.

`CC(C)c1ccc(CO)cc1`: the Potency entry is “inactive”.

`O=C(CCl)c1ccccc1`: the Potency result is “inactive”.

On to `CNC(=O)N(C)c1nnc(C(C)(C)C)s1`, for which the Potency entry is “inactive”.

In the case of `Cc1ccc2c(c1N)C(=O)c1ccccc1C2=O`, the Potency entry was “inactive”.

`CCC(=O)O[C@H]1CC[C@H]2[C@@H]3CCC4=CC(=O)CC[C@]4(C)[C@H]3CC[C@]12C`: the Potency result is “inactive”.

Turning to `O=[N+]([O-])c1ccc(O)c([N+](=O)[O-])c1`, the Potency result is “inactive”.

As for `COP(=O)(OC)OC`, the Potency was 16 µM (active) and inactive.

For `CC1(C)C(C=C(Cl)Cl)C1C(=O)OC(C#N)c1cccc(Oc2ccccc2)c1` (stereo not given), the Potency entry is “inactive”.

For `Cc1c(COC(=O)[C@@H]2[C@H](/C=C(\Cl)C(F)(F)F)C2(C)C)cccc1-c1ccccc1`, the Potency result is “inactive”.

Turning to `CNC(=O)Oc1cccc2c1OC(C)(C)O2`, the Potency entry was “inactive”.

On to `NCc1cccnc1`, for which the Potency entry is “inactive”.

In the case of `Oc1cc(Cl)ccc1Oc1ccc(Cl)cc1Cl`, the Potency entry was “inactive”.

Consider `CCN(CC)C(=O)/C(Cl)=C(\C)OP(=O)(OC)OC`, for which the Potency entry is “inactive”.

As for `N#Cc1cc(Br)c(O)c(Br)c1`, the Potency entry is “inactive”.

For `C=CCN(CC=C)C(=O)C(Cl)Cl`, the Potency result is “inactive”.

For `N#CCCCl`, the Potency entry was “inactive”.

Consider `C#C[C@]1(O)CC[C@H]2[C@@H]3CCC4=CC(=O)CC[C@]4(C)[C@H]3CC[C@@]21C`, for which the Potency entry is “inactive”.

Regarding `Cc1ccc(OP(=O)(Oc2ccc(C)cc2)Oc2ccc(C)cc2)cc1`, the Potency is 7.09 µM (active) and 10 µM (active).

With `O=[N+]([O-])c1cccc2ccccc12`, the Potency result was “inactive”.

As to `CC(O)CCO` (stereo not given), the Potency entry was “inactive”.

For `CCOc1cc(Oc2ccc(C(F)(F)F)cc2Cl)ccc1[N+](=O)[O-]`, the Potency entry was “inactive”.

With `CCN(N=O)C(N)=O`, the Potency result was “inactive”.

Consider `Cc1cc(C)cc(C)c1`, for which the Potency entry was “inactive”.

In the case of `Nc1ccc(Cl)c(Cl)c1`, the Potency was 32.5 µM (active).

`CC(C)Oc1cc(-n2nc(C(C)(C)C)oc2=O)c(Cl)cc1Cl`: the Potency entry was “inactive”.

`C1=Cc2cccc3cccc1c23`: the Potency entry was “inactive”.

As for `COP(=S)(OC)Oc1ccc([N+](=O)[O-])cc1`, the Potency is 17.8 µM (active).

As to `CCC(C)(C)c1ccc(O)cc1`, the Potency result is “inactive”.

For `CC(C)(c1cc(Cl)c(O)c(Cl)c1)c1cc(Cl)c(O)c(Cl)c1`, the Potency is 63.3 µM (active).

In the case of `Cc1cc(Cl)ccc1OCCCC(=O)O`, the Potency result is “inactive”.

With `Oc1cc(Cl)c(Cl)cc1Cl`, the Potency result is “inactive”.

Consider `CCC(C)c1ccc(O)cc1` (stereo not given), for which the Potency entry was “inactive”.

On to `O=P(Oc1ccccc1)(Oc1ccccc1)Oc1ccccc1`, for which the Potency result is “inactive”.

Take `Nc1c(Cl)cc([N+](=O)[O-])cc1Cl`: the Potency entry was “inactive”.

Regarding `C#CCOS(=O)OC1CCCCC1Oc1ccc(C(C)(C)C)cc1` (stereo not given), the Potency is 1.59 µM (active) and 2.83 µM (active).

In the case of `CCCCN(CCCC)N=O`, the Potency entry is “inactive”.

As to `CC(C)NC(C)C`, the Potency entry was “inactive”.

For the compound `CCCCCCCCCCCOC(=O)c1ccccc1C(=O)OCCCCCCCCCCC`, the Potency result is “inactive”.
